Results as given in PubChem BioAssay (NCATS).
“And” between values parts separate entries of the source, which are not always exact repeats. Identical values can stand only once. Inconclusive results are not listed. Entries that show only a call come without a potency. Some structures have more than one record in an assay (separate samples or runs), and their calls can disagree. The source made the active and inactive calls. Unless noted, the call rests on the fitted dose curve; in most records, active means well fitted curve in the direction sought with a large enough effect; inconclusive means small, poorly fitted or top-dose-only effect, or another doubt; inactive means no such curve, though single readings can be large; an effect the other way counts as inactive or inconclusive.

Columns and labels:
[1] = target: Cytochrome P450 2C9 (Homo sapiens) (UniProt P11712); assay: qHTS Assay for Inhibitors and Substrates of Cytochrome P450 2C9 (AID 883); further: nearly all actives have a fitted effect of over 60% in size; further: potency means the concentration at half of the fitted maximal effect
Method in brief: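 CYP2C9 deoxyluciferin hydroxylation, 37C, 60 min with NADPH regeneration; 10nM enzyme, 100uM Luciferin-H (KM). Glo detection reagent stopped reaction; luminescence normalized to sulphaphenazole (57uM) full inhibition.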

[2] = target: Cytochrome P450 3A4 (Homo sapiens) (UniProt P08684); assay: qHTS Assay for Activators of Cytochrome P450 3A4 (AID 885); further: nearly all actives have a fitted effect of over 65% in size
Method in brief: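 Signal was normalized against complete inhibition by 57 uM ketoconazole. The reaction used 20nM CYP3A4 with 25uM Luciferin-PPXE, 10-min compound preincubation and a 60-min NADPH-supported step at RT.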

[3] = target: Cytochrome P450 2D6 (Homo sapiens) (UniProt P10635); assay: qHTS Assay for Inhibitors and Substrates of Cytochrome P450 2D6 (AID 891);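 further: luciferin methyl ether substrate demethylated by CYP2D6 with NADPH regeneration; nearly all actives have a fitted effect of over 60% in size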
Method in brief: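 Human CYP2D6 (5 nM) with 30 uM Luciferin-ME EGE (at Km) in 100 mM KPO4, compound preincubated 10 min, then NADPH regeneration system for 60 min at room temperature. Luciferin read by luminescence; normalized to 1.43 uM quinidine.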

[4] = target: Cytochrome P450 2C19 (Homo sapiens) (UniProt P33261); assay: qHTS Assay for Inhibitors and Substrates of Cytochrome P450 2C19 (AID 899); further: nearly all actives have a fitted effect of over 60% in size; further: potency means the concentration at half of the fitted maximal effect
Method in brief: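 In 50mM KPO4, the reaction held 5nM enzyme and KM-level (10uM) Luciferin-H EGE; it ran 60 min at 37C after NADPH regeneration and a 10 min compound preincubation. Luminescence values were scaled to 57uM ketoconazole as complete inhibition.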

[5] = qHTS Assay for Identification of Small Molecule Agonists for Hypoxia Response Element Signaling Pathway (AID 914; active means well fitted activation curve with a large enough effect in the signal ratio, with a control signal flat, not every such curve was filed as active; the % refers to the signal ratio); settings: ME-180 (cervical carcinoma) HRE-bla reporter, beta-lactamase ratio, CoCl2, 17 h; stronger effect = higher value
Method in brief: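 HRE-bla ME-180 cells with beta-lactamase reporter under hypoxia response element, compounds with EC50 CoCl2 for 17 hours at 37 C. CCF4 substrate, 460nm/530nm emission ratio gave %Activity; AC50 from titration series.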

[6] = target: Cytochrome P450 3A4 (Homo sapiens) (UniProt P08684); assay: qHTS Assay for Inhibitors and Substrates of Cytochrome P450 3A4 (AID 884); further: nearly all actives have a fitted effect of over 50% in size; further: potency means the concentration at half of the fitted maximal effect
Method in brief: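 20 nM human CYP3A4 with 25 uM Luciferin-PPXE (at KM) in 200 mM KPO4, preincubated 10 min with compound; NADPH regeneration started a 60 min RT reaction. Luciferin detected by luminescence, normalized to 57 uM ketoconazole as full inhibition.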

Sequence of Cytochrome P450 2D6 (Homo sapiens) (P10635 whole entry, looked up): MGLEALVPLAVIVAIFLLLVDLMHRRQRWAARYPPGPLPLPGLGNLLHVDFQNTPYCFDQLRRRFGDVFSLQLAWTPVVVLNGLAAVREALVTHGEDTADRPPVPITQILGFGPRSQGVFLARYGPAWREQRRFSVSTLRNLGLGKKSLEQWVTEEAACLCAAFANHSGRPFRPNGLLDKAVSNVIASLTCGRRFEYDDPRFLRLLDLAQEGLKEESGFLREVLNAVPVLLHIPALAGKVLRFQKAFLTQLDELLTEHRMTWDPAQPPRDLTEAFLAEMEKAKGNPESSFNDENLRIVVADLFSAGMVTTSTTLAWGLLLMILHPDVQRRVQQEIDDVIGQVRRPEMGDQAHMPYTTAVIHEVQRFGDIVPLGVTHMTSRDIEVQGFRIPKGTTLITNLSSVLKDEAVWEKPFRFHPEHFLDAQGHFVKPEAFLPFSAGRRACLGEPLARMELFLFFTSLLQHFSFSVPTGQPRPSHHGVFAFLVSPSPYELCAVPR
Sequence of Cytochrome P450 2C9 (Homo sapiens) (P11712 whole entry, looked up): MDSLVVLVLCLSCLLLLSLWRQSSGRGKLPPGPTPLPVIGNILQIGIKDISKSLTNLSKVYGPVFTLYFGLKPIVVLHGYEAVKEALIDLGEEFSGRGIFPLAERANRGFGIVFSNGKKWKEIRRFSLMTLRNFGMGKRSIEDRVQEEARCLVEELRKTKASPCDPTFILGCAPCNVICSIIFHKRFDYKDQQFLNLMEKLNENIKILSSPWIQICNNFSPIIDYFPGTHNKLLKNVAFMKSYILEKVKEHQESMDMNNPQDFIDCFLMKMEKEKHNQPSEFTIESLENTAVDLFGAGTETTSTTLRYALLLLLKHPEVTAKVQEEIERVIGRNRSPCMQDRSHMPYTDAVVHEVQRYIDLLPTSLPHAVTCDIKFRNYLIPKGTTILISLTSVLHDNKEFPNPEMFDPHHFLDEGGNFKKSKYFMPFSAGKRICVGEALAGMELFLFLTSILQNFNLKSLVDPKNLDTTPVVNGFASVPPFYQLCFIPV
Sequence of Cytochrome P450 2C19 (Homo sapiens) (P33261 whole entry, looked up): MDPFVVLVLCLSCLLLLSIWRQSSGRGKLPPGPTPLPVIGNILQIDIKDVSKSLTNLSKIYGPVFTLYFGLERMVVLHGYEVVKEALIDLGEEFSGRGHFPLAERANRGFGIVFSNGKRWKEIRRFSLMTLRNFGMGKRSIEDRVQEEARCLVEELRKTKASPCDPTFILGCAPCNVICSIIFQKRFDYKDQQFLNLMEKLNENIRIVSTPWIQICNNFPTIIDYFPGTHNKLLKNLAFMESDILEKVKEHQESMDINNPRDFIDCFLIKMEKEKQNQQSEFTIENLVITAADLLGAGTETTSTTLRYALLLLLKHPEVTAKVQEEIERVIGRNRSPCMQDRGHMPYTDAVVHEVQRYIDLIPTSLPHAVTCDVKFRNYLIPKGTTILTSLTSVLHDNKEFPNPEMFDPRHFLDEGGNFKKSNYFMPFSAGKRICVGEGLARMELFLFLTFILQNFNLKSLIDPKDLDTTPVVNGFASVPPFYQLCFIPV
Sequence of Cytochrome P450 3A4 (Homo sapiens) (P08684 whole entry, looked up): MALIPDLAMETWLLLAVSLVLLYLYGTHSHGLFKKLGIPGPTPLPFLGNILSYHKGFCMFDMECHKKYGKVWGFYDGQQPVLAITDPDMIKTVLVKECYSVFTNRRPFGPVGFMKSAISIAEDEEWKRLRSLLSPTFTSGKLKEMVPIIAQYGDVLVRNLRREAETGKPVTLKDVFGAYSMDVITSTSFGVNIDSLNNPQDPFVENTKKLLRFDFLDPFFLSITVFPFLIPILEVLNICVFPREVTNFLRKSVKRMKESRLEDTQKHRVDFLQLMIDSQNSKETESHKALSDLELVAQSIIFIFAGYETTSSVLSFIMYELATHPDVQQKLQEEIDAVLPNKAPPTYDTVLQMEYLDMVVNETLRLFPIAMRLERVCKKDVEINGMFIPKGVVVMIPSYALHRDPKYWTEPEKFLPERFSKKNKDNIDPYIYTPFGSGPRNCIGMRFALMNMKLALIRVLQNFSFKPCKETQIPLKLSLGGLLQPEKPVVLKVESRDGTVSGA

CC1CN2C(CCC(C)C2c2ccc(Br)cc2)C(=O)O1 (stereo not given)
Potency [1]: inactive
activity change, positive = activation [2]: -51.1% [at 11.4 µM] (inactive)
Potency [3]: inactive
Potency [4]: inactive and 501 nM (active)

COC(=O)C1=C(C)N(Cc2ccccc2)C2=C3C(=O)N(c4ccccc4)C(=O)C3[C@@](O)(C(=O)OC)C(=O)N2C1c1ccccc1 (stereo not given in full)
Potency [1]: inactive
activity change, positive = activation [2]: -39.6% [at 11.4 µM] (inactive) and -38.9% [at 11.4 µM] (inactive)
Potency [3]: inactive
Potency [4]: inactive

CCC(=O)[C@]12O[C@@]3(C4C(=O)OCCC41)N(CC)C(C)=C(C(=O)OC)C(c1ccccc1)N3C2=O (stereo not given in full)
Potency [1]: inactive
activity change, positive = activation [2]: -34.2% [at 11.4 µM] (inactive)
Potency [3]: inactive
Potency [4]: inactive

CC(C)CN1CCc2nc(-c3ccccc3)c3c(c2C1)COC(C)C3 (stereo not given)
Potency [1]: inactive
activity change, positive = activation [2]: -40.3% [at 11.4 µM] (inactive)
Potency [4]: inactive

O=C1CCCC=C1[C@H](CCc1ccccc1)OC(=O)c1ccc(Br)cc1
Potency [1]: 3.16 µM (active)
activity change, positive = activation [2]: -49.6% [at 11.4 µM] (inactive)
Potency [4]: 1.58 µM (active)

COc1ccc(-c2nc3c(c4c2CC(C)OC4)CN(CCC(C)C)CC3)cc1 (stereo not given)
Potency [1]: inactive
activity change, positive = activation [2]: -50.4% [at 11.4 µM] (inactive)
Potency [3]: inactive
Potency [4]: inactive

OCC1OC(c2ccc3c(c2)OCO3)C=CC1Oc1ccc(C2CCCC2)cc1 (stereo not given)
Potency [1]: inactive
activity change, positive = activation [2]: -50.7% [at 11.4 µM] (inactive)
Potency [4]: inactive

CC12C=C(/C=C/c3ccccc3)C(C)(C1)C(c1ccccc1)CC2=O (stereo not given)
Potency [1]: inactive
activity change, positive = activation [2]: -52.8% [at 11.4 µM] (inactive)
Potency [4]: 0.794 µM (active)

CCCCCCC1=Cc2cc(OC)c(OC)cc2C(CC(=O)/C=C/OC)O1 (stereo not given)
Potency [1]: inactive
activity change, positive = activation [2]: -40.4% [at 11.4 µM] (inactive)
Potency [3]: inactive
Potency [4]: inactive

CCOC(=O)OCC1OC(C#Cc2ccc(C)cc2C)C=CC1OC(=O)OCC (stereo not given)
Potency [1]: inactive
activity change, positive = activation [2]: -58.4% [at 11.4 µM] (inactive)
Potency [3]: inactive
Potency [4]: inactive

COC(=O)[C@@H]1CC[C@H](C)[C@@H](c2ccc(C)cc2)N1C(=O)c1ccc(/C=N\OC[C@@H](O)COCc2ccco2)cc1
Potency [1]: 3.98 µM (active)
activity change, positive = activation [2]: -58.1% [at 11.4 µM] (inactive)
activation [5]: 9.82% (inactive)

C=CCOC(=O)C(C(=O)CC)C(NC(=O)OC)c1ccc(F)cc1 (stereo not given)
Potency [1]: inactive
activity change, positive = activation [2]: -52.3% [at 11.4 µM] (inactive)
Potency [3]: inactive
Potency [4]: inactive

CC1CCC2C(=O)OC(Cc3ccccc3)CN2C1c1ccc(Br)cc1 (stereo not given)
Potency [1]: inactive
activity change, positive = activation [2]: -52.5% [at 11.4 µM] (inactive) and -47.1% [at 11.4 µM] (inactive)
Potency [3]: inactive
Potency [4]: 316 nM (active) and 3.16 µM (active)

CCCCCCC#CC1C=CC(Oc2ccc(C=O)cc2)C(CO)O1 (stereo not given)
Potency [1]: inactive
activity change, positive = activation [2]: -35.2% [at 11.4 µM] (inactive)
Potency [3]: inactive
Potency [4]: 3.98 µM (active)

OB(O)c1ccc(Br)cc1
Potency [6]: inactive

C=CCOCC/C=C1/c2ccccc2C(OC)C1C (stereo not given)
Potency [1]: inactive
Potency [4]: 3.98 µM (active)

O=C(O)c1cc(C(F)(F)F)nc2c(C(F)(F)F)cccc12
Potency [6]: inactive

FC(F)(F)c1ccc(C2[C@H]3CN(CC4CCCCC4)[C@H](c4ccccc4)C34CC2(c2ccccc2)C4)cc1 (stereo not given in full)
Potency [6]: inactive

CCN1C(=O)[C@H]2[C@H]3[C@H](O)[C@H](O)C/C(=N/O[C@@H](C)c4cc(-c5c(C)cc(C)cc5C)no4)[C@@H]3CC[C@@H]2C1=O
Potency [6]: 3.98 µM (active)

COC(=O)[C@@H]1C[C@@]2(O)[C@H](O)[C@H](O)[C@H](O)C[C@H]2N1Cc1cc(F)ccc1F
Potency [6]: inactive

CN(C)/C=N/c1cc(=O)n(Cc2ccccc2)c(=O)n1C
Potency [6]: inactive

O=C1OC(C2=CCCCC2)=NC12CC2
Potency [1]: inactive
Potency [3]: inactive
Potency [4]: inactive

CC(=O)Nc1ccc(-c2nc3ccc(Cl)cc3[nH]2)cc1
Potency [6]: inactive

OB(O)c1csc2ccccc12
Potency [6]: inactive

COC(=O)NC(c1cccc(F)c1)C(C(C)=O)C(=O)OC (stereo not given)
Potency [1]: inactive
Potency [3]: inactive
Potency [4]: inactive

Cn1c(-c2nc(-c3ccccc3)cs2)nc2ccccc21
Potency [6]: 10 µM (active)

COC(=O)NC(c1ccc(F)cc1)C(C(C)=O)C(=O)OC (stereo not given)
Potency [1]: inactive
Potency [4]: inactive

COC(=O)[C@@H]1C[C@H]2CC[C@H](O)C[C@H]2N1Cc1ccc(N2CCN(C)CC2)cc1
Potency [6]: inactive

CN(C)c1nc(N)c(C(=O)Nc2cccnc2)nc1Cl
Potency [6]: inactive

C=CCN1CCc2c(cc(O)c(O)c2Cl)C(c2cccc(C)c2)C1 (stereo not given)
Potency [6]: inactive

CC1CCC2C(=O)N3C(CCC(C)[C@@H]3c3ccc(-c4ccco4)cc3)C(=O)N2C1c1cccc(N2CCCC2=O)c1 (stereo not given in full)
Potency [1]: inactive
Potency [3]: inactive

CCC1=C2CC[C@H]3C(=O)NC(=O)[C@H]3[C@H]2[C@@]2(C)C(=NCCOC)OC(=O)N2C1=O
Potency [6]: inactive

OB(O)c1cc2ccccc2o1
Potency [6]: inactive

COC(=O)[C@@H]1C[C@@]2(O)[C@H](O)[C@H](O)[C@H](O)C[C@H]2N1CC1CC1
Potency [6]: inactive

CC1(C)Oc2cc3c(cc2O1)OC(C)(C)O3
Potency [1]: inactive
Potency [3]: inactive
Potency [4]: inactive

CC(C)Cn1c(N)c(C(=O)COC(=O)c2cc(C3CC3)nc3ccccc23)c(=O)n(C)c1=O
Potency [6]: inactive

CC1CCC2C(=O)OC(CN=[N+]=[N-])CN2C1c1ccc(Br)cc1 (stereo not given)
Potency [1]: inactive and 1 µM (active)
Potency [3]: inactive

COC(=O)c1ccc(C23CC4(C2)[C@H](CN(Cc2ccc(-c5ccccc5)cc2)[C@@H]4c2ccccc2)C3c2ccc(C(F)(F)F)cc2)cc1 (stereo not given in full)
Potency [6]: inactive
